Source: PubChem
ATG4B inhibitor: blocks human ATG4B protease cleavage of LC3 substrate; inhibition, % at 8.33 µM; ATG4B cleavage of LC3-PLA2, NBD-HPC fluorescence, 1 h; 340,000 tested, 0.51% active; AID 504462; Q9Y4P1; in the data active means inhibition above about 40%
Target sequence (Q9Y4P1 whole entry, looked up): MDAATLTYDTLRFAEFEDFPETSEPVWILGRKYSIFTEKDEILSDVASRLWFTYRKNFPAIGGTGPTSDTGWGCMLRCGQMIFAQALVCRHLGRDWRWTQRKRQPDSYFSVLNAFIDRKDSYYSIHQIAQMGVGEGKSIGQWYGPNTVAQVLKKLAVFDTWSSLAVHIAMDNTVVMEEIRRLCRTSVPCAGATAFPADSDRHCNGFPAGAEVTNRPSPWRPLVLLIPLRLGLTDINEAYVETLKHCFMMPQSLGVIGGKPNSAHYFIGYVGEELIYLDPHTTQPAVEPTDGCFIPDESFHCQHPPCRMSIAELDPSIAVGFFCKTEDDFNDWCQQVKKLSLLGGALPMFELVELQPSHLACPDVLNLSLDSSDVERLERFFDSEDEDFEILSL
GRK2 inh: blocks RNA aptamer binding to human GRK2; bead flow cytometry, FAM-aptamer displacement from GRK2; inhibition of aptamer binding, % at 10 µM; 330,000 tested, 0.59% active;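 active means inhibition of aptamer binding above 40%, roughly 3 SD of noise, on plates passing a quality check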;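 further: median bead fluorescence of bound FAM aptamer so fluorescent compounds give negative values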
Efflux pump mplx: inhibitors of Candida antifungal efflux pumps expressed in yeast; S. cerevisiae Candida pump triplex, Nile Red efflux; inhibition, % at 10 µM; 330,000 tested, 0.44% active;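 active means plate passing quality check with inhibition over a set limit, or well fluorescence over plate mean plus 4 SD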;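 further: Nile Red retained in pooled yeast measured as flow cytometry median fluorescence; 0% = buffer negative control and 100% = Enniatin B positive control; higher means more Nile Red kept so more efflux inhibition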
CR mimetic SO: lowers age-related superoxide in aged yeast cells. S. cerevisiae aged cells, superoxide DHE fluorescence; stronger effect = lower value. 330,000 tested, 0.18% active. superoxide response (% of plate mean), % at 10 µM;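 active means superoxide response under a set limit, about three screen SD below normal, cut at about 65% in these data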;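 further: yeast aged for seven days with compound at 30 °C before DHE staining; 100% = average MFI of all compound-treated wells on the plate with controls excluded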
GRK2 CP1: human GRK2 inhibition confirmation, cherry pick 1; shares compounds with GRK2 inh; bead-bound GRK2, FAM-aptamer displacement, flow cytometry; aptamer displacement, % at 10 µM; 2,000 tested, 4% active; AID 504451;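 active means aptamer displacement above 40%, near three times the noise of non-fluorescent compounds, on plates passing quality checks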;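 further: negative values mostly reflect intrinsic compound fluorescence rather than true enhancement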
Aptamer quench 1: fluorescent aptamer quenching in GRK2 counter-screen dose response; shares compounds with GRK2 inh; Fluorescent RNA aptamer beads, flow cytometry; stronger effect = higher value; fluorescence change (kMESF span), kMESF (no concentration beside the values); 110 tested, under 10 active; AID 504521;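 active means compounds whose bead fluorescence drops by more than 37 kMESF across the dose range, marking them as dye quenchers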
FAM quench CP1: aptamer fluorescence quenching in GRK2 counter-screen; shares compounds with GRK2 inh; Carboxyfluorescein RNA aptamer on beads, flow cytometry quenching; stronger effect = lower value; fluorescence response (% of DMSO), % at 10 µM; 2,000 tested, under 10 active; AID 504580;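 active means compounds that quench the bead-bound fluorescent RNA probe, cutting fluorescence to under half of the solvent control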;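 further: counterscreen run without GRK2 so only probe quenching by compound is measured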
GRK2 CP2: confirmation of human GRK2 inhibitors binding RNA aptamer site; shares compounds with GRK2 inh; bead-bound GRK2, FAM-aptamer displacement, flow cytometry; inhibition of aptamer binding, % at 10 µM; 360 tested, under 10 active; AID 504782;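 active means inhibition of aptamer binding above 40%, about triple the noise seen with nonglowing compounds, on plates passing quality control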;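 further: negative values mostly come from compounds that fluoresce themselves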
FAM quench CP2: counter-screen for GRK2 binding hits: quenchers of fluorescent RNA aptamer. fluorescence response vs DMSO, % at 10 µM. shares compounds with GRK2 inh. 360 tested, under 10 active. carboxyfluorescein RNA aptamer beads, flow cytometry quenching; stronger effect = lower value;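 active means response vs DMSO under 50%, meaning signal dropped by over half, treated as fluorescence quencher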;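 further: labelled aptamer on streptavidin beads without GRK2 as a quench counter-screen; 100% = bead fluorescence of DMSO wells and lower means quenching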
* marks the source's active call; other numbers are inactive results; . = no result given. The list is not random: actives were taken first. Their share in the collection is about 1.6%.

SMILES | ATG4B inhibitor | GRK2 inh | Efflux pump mplx | CR mimetic SO | GRK2 CP1 | FAM quench CP1 | others
COc1cccc(CC2(CO)CCCN(Cc3[nH]c4ccc(C)cc4c3C)C2)c1 (configuration not stated) | -7 | 40 | 0 | 104 | -10 | 92
Fc1cccc(Nc2ncnc3sc4c(c23)CCC4)c1 | 8 | 94* | 1 | 107 | . | . | GRK2 CP2=-13;FAM quench CP2=101
Cc1ccc(NCC(=O)Nc2c(C)n(C)n(-c3ccccc3)c2=O)cc1S(=O)(=O)N(C)C | -6 | 0 | 0 | 108 | . | .
COCCCNC(=O)CNC(=O)c1nn(-c2ccc(OC)cc2OC)c(=O)c2ccccc12 | -1 | 4 | 0 | 109 | -2 | 104
COc1ccc(CC(=O)NNC(=O)COc2ccc(F)cc2)cc1S(=O)(=O)N1CCOCC1 | -7 | 41* | 0 | 118 | -4 | 95
COC(=O)c1ccc(N2CCc3ccccc32)c([N+](=O)[O-])c1 | 7 | 52* | 0 | 96 | 0 | 97
COc1cccc(CNC(=O)C2CCCN(S(=O)(=O)c3ccc4c(c3)C(C)(C)C(=O)N4C)C2)c1 (configuration not stated) | -8 | 2 | 0 | 105 | . | .
COc1cccc2cc(C(=O)C3=C(O)C(=O)N(CCN4CCOCC4)C3c3ccc(C)o3)oc12 (configuration not stated) | 9 | 0 | 0 | 87 | . | .
Cc1ccc(S(=O)(=O)N2CCN(C(=O)c3cc4c(s3)CCCC4)CC2)c(C)c1 | 1 | 49* | 0 | 128 | 0 | 99
Cc1ccc(C)c(N2C(=O)CC(Cc3ccccc3)C2=O)c1 (configuration not stated) | 6 | 1 | 0 | 102 | . | .
Cc1nn(CC(=O)N(C)Cc2ccc(F)cc2)c(C)c1[N+](=O)[O-] | 11 | 100* | 0 | 109 | . | . | GRK2 CP2=7;FAM quench CP2=102
Nc1nc(SCC(=O)NCc2ccco2)[nH]c(=O)c1-c1ccccc1 | 2 | 24 | 0 | 126 | . | . | GRK2 CP2=-8;FAM quench CP2=103
O=C(NC(CO)(CO)CO)[C@@H]1CCCN1S(=O)(=O)c1cccc2cccnc12 | 7 | 0 | 0 | 86 | . | .
O=C(O)CN1C(=O)c2ccc(Oc3ccc4c(c3)C(=O)N(CC(=O)O)C4=O)cc2C1=O | 2 | 0 | 0 | 100 | . | .
Cc1ccc(N(CC(O)Cn2c3ccccc3c3ccccc32)S(C)(=O)=O)cc1 (configuration not stated) | -35 | 54* | 0 | 99 | -1 | 102
Cc1cccc(NC(=S)NCC(C)CSc2ccc(Cl)cc2)c1 (configuration not stated) | 34 | 1 | 0 | 105 | . | .
CN(C(=O)c1ccc(N2CCCCC2)c([N+](=O)[O-])c1)C1CCS(=O)(=O)C1 (configuration not stated) | -3 | 21 | 1 | 114 | -3 | 105
CCNC(=O)O/N=C1\CCCCC1c1ccc([N+](=O)[O-])cc1[N+](=O)[O-] (configuration not stated) | -2 | 3 | 0 | 123 | . | .
C=CCn1c(SC(CCO)C(=O)NCc2ccco2)nc2sc3c(c2c1=O)CCC3 (configuration not stated) | -3 | 1 | 0 | 91 | . | . | GRK2 CP2=13;FAM quench CP2=101
Cc1ccc(NC(=O)CN2CCN(S(=O)(=O)c3cccs3)CC2)cc1S(=O)(=O)N(C)C | 0 | 1 | 0 | 103 | . | .
CN(Cc1ccccc1)Cc1nc2c(c(=O)n(C)c(=O)n2C)n1CCc1ccccc1 | 0 | 40 | 0 | 115 | -1 | 98
NC(=O)N(CCC(=O)O)c1ccccc1 | 10 | 78* | 0 | 119 | . | . | GRK2 CP2=29;FAM quench CP2=99
COc1cc(OC)c(OC)cc1CNC(=O)c1ccc(S(=O)(=O)N2CCCCC2)cc1 | -1 | 0 | 0 | 84 | . | .
O=C(N/N=C/c1ccc([N+](=O)[O-])cc1)c1cccc(N2CCCC2=O)c1 | -11 | 0 | 0 | 118 | . | .
O=C(O)C(Cc1ccc(O)cc1)N1C(=O)c2ccccc2C1=O (configuration not stated) | -3 | 0 | 0 | 113 | . | .
SMILES | ATG4B inhibitor | GRK2 inh | Efflux pump mplx | CR mimetic SO | GRK2 CP1 | FAM quench CP1 | others
CC(=O)N1CCCc2cc(S(=O)(=O)CCC(=O)N3CCN(c4cccc(C)c4)C(C)C3)ccc21 (configuration not stated) | -11 | 40 | 0 | 100 | 28 | 100 | Aptamer quench 1=-2.2
COc1ccc(S(=O)(=O)NCC(c2ccc(F)cc2)N2CCN(C)CC2)cc1 (configuration not stated) | -5 | 76* | 0 | 102 | 46* | 100 | Aptamer quench 1=0.2
COc1ccccc1CNS(=O)(=O)c1ccc2[nH]cc(C(=O)O)c(=O)c2c1 | 2 | 59* | 0 | 90 | 56* | 91 | Aptamer quench 1=-47
COc1ccc(Cl)cc1N(CC(=O)Nc1ccccc1C(=O)NCc1ccco1)S(C)(=O)=O | -9 | 20 | 0 | 109 | 0 | 101
Cc1cc(C(=O)N/N=C/c2cc(Br)cc(Br)c2OC(=O)c2ccccc2)n[nH]1 | . | 2 | 0 | 86 | . | .
CC(=O)Nc1ccc(OCC(=O)NCc2ccccc2)cc1 | -3 | 100* | 0 | 96 | 0 | 91
COCCC(=O)Nc1ccc2c(c1)CN(C(=O)c1ccc(CSC)o1)CC2 | 2 | 0 | 0 | 105 | . | .
C=CCn1c(SCC(=O)NCC)nc2sc3c(c2c1=O)CCC3 | -7 | 0 | 0 | 104 | . | . | GRK2 CP2=-23;FAM quench CP2=101
Cn1c(SCC(=O)N2CCCC2)nnc1-c1cnccn1 | 0 | 1 | 0 | 101 | . | .
CCCCc1nc2sc3c(c2c(=O)[nH]1)CCC3 | 7 | 58* | 0 | 111 | -2 | 99
O=C(Nc1ccc(N2CCN(C(=O)c3ccc(Cl)cc3)CC2)cc1)c1cccnc1 | -10 | 0 | 0 | 114 | . | .
O=C(Cc1ccccc1)Nc1ccc(NC(=O)c2ccc(Br)cc2)cc1 | 7 | 1 | 0 | 108 | . | .
CC(=O)Oc1ccc(-c2csc(Nc3ccc(S(N)(=O)=O)cc3)n2)cc1 | -19 | 1 | 0 | 96 | . | .
CC(C)CNC(=O)C(=O)NCC1OCCCN1S(=O)(=O)c1cccs1 (configuration not stated) | 2 | 0 | 0 | 92 | . | .
Cc1cc(Cl)c2oc(C(=O)NC3CCC(O)CC3)c(C)c2c1 (configuration not stated) | -1 | 65* | 0 | 126 | 0 | 97
COc1ccc(Cl)cc1-c1nc(SCC(=O)NC(C)C)n[nH]1 | 0 | 46* | 0 | 101 | -1 | 98
Cc1ccc(C2C3=C(CCCC3=O)Nc3nc(SCC(=O)NCc4ccco4)[nH]c(=O)c32)cc1 (configuration not stated) | -15 | 2 | 0 | 112 | . | . | GRK2 CP2=14;FAM quench CP2=101
COc1ccc(-n2c3nc4ccccc4nc3c3c(=N)oc(C)nc32)cc1 | -3 | 86* | 0 | 95 | . | . | GRK2 CP2=-1;FAM quench CP2=100
O=C1C2CCCN2C(=S)N1c1ccc(Cl)cc1 (configuration not stated) | -3 | 0 | 0 | 95 | . | .
